Laboratory results as given in PubChem BioAssay (EPA / NIEHS).
“And” between values parts separate entries of the source, which are not always exact repeats. Equal entries are not always repeated. More than one record can exist for a structure, and the calls need not agree. The source made the active and inactive calls. The calls were made as follows: active = hit-call score of the fitted dose curve at least 0.9, where 1 is the maximum; inactive = score below 0.9.

What was measured:
[1] = ATG_CRE_CIS: Attagene CIS-FACTORIAL HepG2 Assay for human cAMP Responsive Element (CRE) binding protein 3 (AID 2282926); conditions: HepG2 CRE cis-reporter, Attagene multiplexed mRNA; actives raise or lower the signal
Procedure, shortened: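 Assay format: transient reporter transfection of HepG2, 24 h treatment, total RNA isolation with DNase I step. Reporter abundance read by fluorescence after PCR and capillary separation; DMSO-normalised gain or loss fitting.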

[2] = molecular target: CCAAT/enhancer-binding protein beta (Homo sapiens) (UniProt P17676); assay: ATG_C_EBP_CIS: Attagene CIS-FACTORIAL HepG2 Assay for human CCAAT/Enhancer Binding Protein (C/EBP) beta (AID 2282927); conditions: HepG2 Attagene cis-factorial transcription factor reporter; actives raise or lower the signal
Sequence of CCAAT/enhancer-binding protein beta (Homo sapiens) (P17676 whole entry, looked up): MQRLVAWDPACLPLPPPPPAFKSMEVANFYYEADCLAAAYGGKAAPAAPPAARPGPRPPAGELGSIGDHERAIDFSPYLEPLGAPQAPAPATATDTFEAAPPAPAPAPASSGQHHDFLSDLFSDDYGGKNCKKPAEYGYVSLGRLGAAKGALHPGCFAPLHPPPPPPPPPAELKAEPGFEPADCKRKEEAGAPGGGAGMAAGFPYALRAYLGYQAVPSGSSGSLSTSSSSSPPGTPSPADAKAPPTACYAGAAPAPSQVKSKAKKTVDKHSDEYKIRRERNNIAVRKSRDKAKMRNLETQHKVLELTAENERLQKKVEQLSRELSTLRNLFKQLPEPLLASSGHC
Procedure, shortened: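 Changes in reporter mRNA, rather than exogenous chimeric receptor activity, reflect native C/EBP signalling in transfected HepG2 cells dosed for 24 h; transcripts are detected by RT-PCR and capillary electrophoresis.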

[3] = ATG_CMV_CIS: Attagene CIS-FACTORIAL HepG2 Assay for human CMV (Internal Marker) (AID 2282928); conditions: HepG2 CMV promoter reporter, transcription factor profiling; actives raise or lower the signal;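 also: endpoint acts as a background internal control marker rather than a target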
Procedure, shortened: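 24 h chemical treatment, HepG2 with transient multi-reporter transfection; RNA → oligo(dT) RT → PCR → 6-FAM extension → HpaI digest → CE fluorescence. Bidirectional fit, DMSO negative control.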

[4] = ATG_DR4_LXR_CIS: Attagene CIS-FACTORIAL HepG2 Assay for human Liver X Receptor (LXR), DR4 submotif (AID 2282929); conditions: HepG2 Attagene DR4 cis-reporter, mRNA transcription; actives raise or lower the signal
Procedure, shortened: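 HepG2, transient MRTU transfection, cis-element (DR4) promoter; 24 h compound exposure; total RNA → oligo(dT) RT → PCR → 6-FAM primer extension → HpaI cut → CE. Gain/loss vs DMSO, bidirectional fit.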

[5] = molecular target: Aryl hydrocarbon receptor (Homo sapiens) (UniProt P35869); assay: ATG_Ahr_CIS: Attagene CIS-FACTORIAL HepG2 Assay for human Aryl Hydrocarbon Receptor (Ahr) (AID 2282930); conditions: HepG2 AhR cis-factorial reporter transcription; actives raise or lower the signal
Sequence of Aryl hydrocarbon receptor (Homo sapiens) (P35869 whole entry, looked up): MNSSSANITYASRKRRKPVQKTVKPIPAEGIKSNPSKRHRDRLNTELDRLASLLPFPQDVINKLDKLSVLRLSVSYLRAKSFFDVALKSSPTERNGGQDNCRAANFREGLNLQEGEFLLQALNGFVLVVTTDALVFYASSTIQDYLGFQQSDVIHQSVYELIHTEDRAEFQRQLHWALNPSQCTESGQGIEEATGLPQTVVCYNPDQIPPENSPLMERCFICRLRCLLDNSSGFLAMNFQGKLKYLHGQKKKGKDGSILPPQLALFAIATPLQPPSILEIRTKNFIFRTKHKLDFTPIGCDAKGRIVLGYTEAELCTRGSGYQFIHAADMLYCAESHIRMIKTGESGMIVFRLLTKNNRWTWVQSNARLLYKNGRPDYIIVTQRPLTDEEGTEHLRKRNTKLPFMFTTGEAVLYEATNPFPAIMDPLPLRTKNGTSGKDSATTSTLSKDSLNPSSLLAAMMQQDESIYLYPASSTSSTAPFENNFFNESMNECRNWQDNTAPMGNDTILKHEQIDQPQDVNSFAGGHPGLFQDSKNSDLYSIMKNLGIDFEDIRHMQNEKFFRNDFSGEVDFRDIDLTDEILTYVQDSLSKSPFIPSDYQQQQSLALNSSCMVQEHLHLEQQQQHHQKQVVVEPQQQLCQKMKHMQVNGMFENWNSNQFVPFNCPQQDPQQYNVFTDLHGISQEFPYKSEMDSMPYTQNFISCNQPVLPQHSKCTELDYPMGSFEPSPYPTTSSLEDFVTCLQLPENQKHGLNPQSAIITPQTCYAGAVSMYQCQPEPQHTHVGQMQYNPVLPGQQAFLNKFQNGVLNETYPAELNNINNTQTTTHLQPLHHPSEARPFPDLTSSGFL
Procedure, shortened: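 HepG2, transient MRTU (cis) transfection, 24 h exposure. RNA → cDNA → PCR → 6-FAM primer extension → HpaI 2 h 37 C → CE. Fit: bidirectional, DMSO baseline.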

[6] = ATG_AP_1_CIS: Attagene CIS-FACTORIAL HepG2 Assay for human Activator Protein 1 (AP-1) (AID 2282931); conditions: HepG2 Attagene cis-factorial AP-1 reporter mRNA; actives raise or lower the signal
Procedure, shortened: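 Transient MRTU transfection of HepG2 → 24 h chemical treatment → RNA isolation, RT-PCR, 6-FAM labelling, HpaI digest → capillary electrophoresis. Fit: bidirectional, DMSO negative control.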

[7] = ATG_BRE_CIS: Attagene CIS-FACTORIAL HepG2 Assay for human Bone Morphogenetic Protein (BMP) Response Element (BRE) (AID 2282933); conditions: HepG2 BMP response element reporter, Attagene transcription factor profiling; actives raise or lower the signal
Procedure, shortened: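 Endogenous transcription factor activity at a BMP response element was monitored in transfected HepG2 cells 24 h after dosing. Fluorescent RT-PCR products were resolved by capillary electrophoresis, and activity was fitted in both directions versus DMSO.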

[8] = molecular target: Transcription factor E2F1 (Homo sapiens) (UniProt Q01094); assay: ATG_E2F_CIS: Attagene CIS-FACTORIAL HepG2 Assay for human E2F Transcription Factor 1 (AID 2282935); conditions: HepG2 Attagene cis-reporter, E2F reporter RNA transcripts; actives raise or lower the signal
Sequence of Transcription factor E2F1 (Homo sapiens) (Q01094 whole entry, looked up): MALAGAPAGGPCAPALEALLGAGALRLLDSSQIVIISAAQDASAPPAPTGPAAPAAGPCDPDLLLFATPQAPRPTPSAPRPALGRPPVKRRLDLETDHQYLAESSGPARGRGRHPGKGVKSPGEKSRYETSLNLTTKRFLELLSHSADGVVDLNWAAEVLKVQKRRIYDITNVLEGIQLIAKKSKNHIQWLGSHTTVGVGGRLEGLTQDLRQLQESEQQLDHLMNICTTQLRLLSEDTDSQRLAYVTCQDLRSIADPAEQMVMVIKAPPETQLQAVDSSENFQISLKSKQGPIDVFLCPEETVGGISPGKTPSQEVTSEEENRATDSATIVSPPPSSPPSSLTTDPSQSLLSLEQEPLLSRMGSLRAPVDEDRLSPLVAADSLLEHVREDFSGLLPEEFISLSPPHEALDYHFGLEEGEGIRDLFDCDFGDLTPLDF
Procedure, shortened: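 Gain or loss of reporter transcript, fitted against DMSO, reflects E2F1-driven transcription. Transiently transfected HepG2 dosed 24 h before RNA isolation. Quantified by fluorescent RT-PCR products separated by capillary electrophoresis.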

[9] = ATG_AP_2_CIS: Attagene CIS-FACTORIAL HepG2 Assay for human Activator Protein 2 (AP-2) (AID 2282932); conditions: HepG2 AP-2 cis-reporter, Attagene transcription factor profiling; actives raise or lower the signal
Procedure, shortened: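 Endogenous transcription factor activity is reported through transfected multiplex reporter constructs in HepG2, after 24 h of compound exposure. Transcripts were quantified by RT-PCR and capillary electrophoresis of fluorescent fragments. Bidirectional fit against DMSO.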

[10] = molecular target: Retinoic acid receptor alpha (Homo sapiens) (UniProt P10276); assay: ATG_DR5_RAR_CIS: Attagene CIS-FACTORIAL HepG2 Assay for human Retinoic Acid Receptor Alpha (RARE), DR5 submotif (AID 2282934); conditions: HepG2 Attagene cis-factorial RARE DR5 reporter, mRNA; actives raise or lower the signal;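 as to AC50: reporter responds to endogenous RAR alpha beta and gamma in HepG2 not RARA alone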
Sequence of Retinoic acid receptor alpha (Homo sapiens) (P10276 whole entry, looked up): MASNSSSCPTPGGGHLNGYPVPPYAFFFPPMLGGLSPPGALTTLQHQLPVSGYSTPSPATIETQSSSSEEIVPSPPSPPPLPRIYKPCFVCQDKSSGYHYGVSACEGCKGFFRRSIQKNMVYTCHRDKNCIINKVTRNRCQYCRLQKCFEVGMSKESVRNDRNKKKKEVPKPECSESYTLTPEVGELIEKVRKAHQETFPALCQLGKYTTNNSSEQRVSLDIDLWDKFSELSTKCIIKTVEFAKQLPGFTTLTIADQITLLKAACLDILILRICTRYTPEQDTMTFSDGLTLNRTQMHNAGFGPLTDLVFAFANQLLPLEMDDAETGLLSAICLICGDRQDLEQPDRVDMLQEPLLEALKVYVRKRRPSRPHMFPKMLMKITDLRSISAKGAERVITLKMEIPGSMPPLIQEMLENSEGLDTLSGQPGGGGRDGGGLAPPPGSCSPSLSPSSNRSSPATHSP
Procedure, shortened: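 HepG2, transient cis-reporter transfection, 24 h exposure. mRNA readout: RT-PCR, FAM label, HpaI cut, capillary electrophoresis. DMSO baseline, gain/loss fitting.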

Measured: AC50

O=C1O[C@H]([C@@H](O)CO)C(O)=C1O
active: [5] 62 µM
inactive: [1] | [2] | [3] | [4] | [5] | [6] | [7] | [8]

NCc1cccc(C2CCN(C(=O)c3ccc(C#Cc4ccccc4F)o3)CC2)c1
active: [1] 11 µM | [2] 11 µM | [3] 11 µM | [6] 11 µM
inactive: all other assays above

Cc1cn([C@H]2C[C@H](N=[N+]=[N-])[C@@H](CO)O2)c(=O)[nH]c1=O
active: [3] 27.4 µM
inactive: all other assays above

CO[C@H]1/C=C/O[C@@]2(C)Oc3c(C)c(O)c4c(O)c(c(/C=N/N5CCN(C)CC5)c(O)c4c3C2=O)NC(=O)/C(C)=C\C=C\[C@H](C)[C@H](O)[C@@H](C)[C@@H](O)[C@@H](C)[C@H](OC(C)=O)[C@@H]1C
inactive: [1] | [2] | [3] | [4] | [5] | [9] | [7] | [10] | [8]
active: [5] 37.4 µM

O=C(O)c1ccccc1-n1cc(C(=O)O)c(=O)c2cc(Nc3c(F)cc(F)cc3Cl)c(Cl)cc21
not listed: [8] | [9]
inactive: all other assays above

CC(C)(O)c1ccc(CNC(=O)c2cccnc2Oc2ccc3nonc3c2)cc1
not listed: [8] | [9]
inactive: all other assays above

O=c1c(-c2ccc(O)cc2)coc2cc(O)cc(O)c12
active: [1] 27.5 µM and 50.6 µM | [2] 36.5 µM [middle of 4 runs] | [3] 19.1 µM [middle of 4 runs] | [4] 7.13 µM and 4.78 µM | [5] 34.3 µM | [10] 62.3 µM
inactive: [1] | [4] | [5] | [6] | [7] | [10]

Clc1cc(Cl)c2c(c1)N=C1CCCCCN1C2
active: [4] 78.1 µM
not listed: [8]
inactive: all other assays above

O=C=NCCCCCCN=C=O
inactive: all assays above

Cc1occc1C(=O)Nc1ccc(C(=O)N2CCC(F)(F)/C(=C\C(=O)N3CCC(N4CCCCC4)CC3)c3ccccc32)cc1
active: [4] 50.3 µM | [5] 12.3 µM | [7] 13.2 µM
inactive: all other assays above

CCCCCCCCCCCC[N+](C)(C)C
active: [4] 22.4 µM and 33.4 µM | [6] 33.4 µM and 12.7 µM | [7] 33.4 µM and 27.1 µM
inactive: all other assays above

CN(C)C(=O)C1(N2CCCCC2)CCN(CC[C@@]2(c3ccc(Cl)c(Cl)c3)CN(C(=O)c3ccccc3)CCO2)CC1
active: [6] 0.463 µM
not listed: [8]
inactive: all other assays above

CCCCCCCC[Si](OCC)(OCC)OCC
inactive: [1] | [2] | [5] | [7] | [10]
active: [1] 54.5 µM | [2] 65.7 µM | [3] 62.9 µM [middle of 4 runs] | [4] 126 µM [middle of 4 runs] | [6] 70.2 µM [middle of 4 runs] | [7] 159 µM | [10] 69.2 µM

Cc1oc2c(NC(=O)c3c(Cl)cccc3Cl)cccc2c1C(C)(C)O
inactive: [1] | [2] | [4] | [9]
active: [3] 6.16 µM | [5] 4.28 µM | [6] 38 µM | [7] 152 µM | [10] 3.06 µM

CC/C(=C(/CC)c1ccc(O)cc1)c1ccc(O)cc1
active: [1] 15.9 µM | [3] 18 µM and 15.4 µM | [4] 7.89 µM [middle of 4 runs]
inactive: [1] | [2] | [3] | [4] | [7]

CN(C)c1ccc(C(=C2C=CC(=[N+](C)C)C=C2)c2ccc(N(C)C)cc2)cc1
active: [2] 4.56 µM | [4] 2.86 µM | [6] 2.23 µM | [10] 2.58 µM
inactive: all other assays above

CCCCCCCCCCCO
inactive: all assays above

CC(C)(C)c1cc(/C=C2\SC(N)=NC2=O)cc(C(C)(C)C)c1O
active: [1] 18.9 µM | [3] 4.67 µM | [4] 6.65 µM | [6] 20.2 µM
inactive: all other assays above

CCN(Cc1cccnc1)C(=O)c1cccc(Cl)c1[C@]1(C)C(=O)N(Cc2ccc(OC)cc2OC)c2ccc(Cl)cc21
active: [1] 10.8 µM | [3] 8.21 µM | [4] 7.45 µM | [5] 1.75 µM | [6] 10.3 µM | [10] 0.293 µM | [8] 7.42 µM
inactive: [2] | [9] | [7]

c1ccc2ccccc2c1
not listed: [8]
inactive: all other assays above

CC1(C)NC(=O)N(c2ccc([N+](=O)[O-])c(C(F)(F)F)c2)C1=O
inactive: [1] | [2] | [3] | [4] | [5] | [7] | [10]
active: [1] 0.00911 µM | [10] 0.083 µM

CCCOC(=O)c1cc(O)c(O)c(O)c1
active: [3] 58.6 µM
not listed: [8]
inactive: all other assays above

CCCCCc1ccc(N)cc1
active: [5] 65.5 µM
inactive: [1] | [2] | [3] | [4] | [5] | [9] | [7] | [10]

Cc1cccc2ccccc12
not listed: [8]
inactive: all other assays above

CCN(CC)C(=O)c1cc(S(=O)(=O)Cc2ccccc2)c(N2CCC(c3ccccc3)CC2)cc1N(CC)CCN(C)C
inactive: all assays above

c1ccc(C[n+]2cccc3ccccc32)cc1
active: [3] 100 µM | [5] 69.6 µM | [6] 41.1 µM
inactive: all other assays above

CC(O)CC(C)(C)O (centres undefined)
not listed: [8] | [9]
inactive: all other assays above

Cc1cc(F)ccc1-c1cc(N2CC[C@@H](O)[C@H]2CO)ncc1N(C)C(=O)C(C)(C)c1cc(C(F)(F)F)cc(C(F)(F)F)c1
not listed: [8]
inactive: all other assays above

CCCCOC(=O)c1ccc(O)cc1
active: [1] 72.6 µM | [2] 100 µM | [4] 169 µM | [7] 166 µM [middle of 4 runs]
inactive: [1] | [2] | [3] | [4] | [5] | [6] | [10]

O=C(O)Cn1c(=O)n(Cc2ccc(Br)cc2F)c(=O)c2ccc(Cl)cc21
inactive: all assays above

NC(=O)c1nc(-c2cccc(-c3cc(F)ccc3OCC(F)(F)C(F)(F)F)c2)n[nH]1
active: [1] 27.7 µM | [3] 12.1 µM | [4] 44.4 µM | [6] 24 µM | [7] 19.8 µM | [8] 16.8 µM
inactive: [2] | [5] | [9] | [10]

O=C1CCC(C2CCCCC2)CC1
inactive: [1] | [2] | [3] | [4] | [5] | [7] | [10]
active: [3] 100 µM and 39.3 µM | [4] 164 µM and 171 µM and 160 µM | [6] 133 µM [middle of 4 runs] | [7] 147 µM and 156 µM

CN1C(=O)N(c2ccccc2Br)Cc2cnc(Nc3ccc4c(c3)OCC(CO)O4)nc21 (centres undefined)
active: [1] 5.78 µM | [2] 2.61 µM | [4] 27.1 µM | [6] 4.77 µM
inactive: all other assays above

CCCCOC(=O)CC(CC(=O)OCCCC)(OC(C)=O)C(=O)OCCCC
inactive: [1] | [2] | [3] | [4] | [5] | [6] | [9] | [7] | [8]
active: [4] 23.4 µM | [7] 42.6 µM
